Measured values reported in PubChem BioAssay AID1159580 (chemical genetic matrix, 2015).
The campaign covered roughly 5,500 compounds. About 2,000 (36%) were called active. Roughly 18% stayed inconclusive and do not appear here. Cut-off read from the data, not from the text of the source: active = normalized growth mostly below about 0.91 (no sharp cut-off); inconclusive = no clear call, values can overlap the other calls; inactive = mostly above about 0.92. The list shows a part of the results.

Test: chemical genetic growth profiling, strain panel (AID 1159580);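 note: tested at 20 µM; growth read once vehicle control cultures reached saturation at 30 °C; 1 = growth at the plate median or of vehicle wells; lower values mean less growth of the strain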
Settings: S. cerevisiae deletion strains, growth OD
[1] = locus YAL013W, strain DEP1, hits give low values
[2] = locus YAL040C, strain CLN3, hits give low values
[3] = locus YCL061C, strain MRC1 (second series), hits give low values
[4] = locus YDR363W, strain ESC2, hits give low values
[5] = locus YER002W, strain NOP16, hits give low values
[6] = locus YMR263W, strain SAP30, hits give low values
[7] = locus YNL153C, strain GIM3, hits give low values
[8] = locus YNL175C, strain NOP13, hits give low values
[9] = locus YNL197C, strain WHI3, hits give low values
[10] = locus YNL224C, strain SQS1, hits give low values
[11] = locus YOR083W, strain WHI5 (second series), hits give low values

Measured: normalized growth

CC(N)c1cccc(Cl)c1Cl (centres undefined)
inactive: [1] 1.01 | [2] 0.969 | [3] 1 | locus YDR150W, strain NUM1, hits give low values 0.996 | [4] 1.08 | [5] 1.01 | locus YGR078C, strain PAC10, hits give low values 0.981 | locus YJR075W, strain HOC1, hits give low values 1.02 | [6] 1 | locus YNL128W, strain TEP1, hits give low values 1.01 | [7] 0.972 | [8] 0.981 | [9] 0.953 | [10] 1.01 | [11] 1.01 | locus YPL055C, strain LGE1, hits give low values 1.07

O=C(O)/C=C/C(O)c1ccc(Cl)cc1 (centres undefined)
inactive: [1] 0.986 | [2] 1.07 | [3] 0.982 | [4] 1.02 | [5] 1 | [6] 0.983 | locus YMR307W, strain GAS1, hits give low values 1.03 | [7] 0.997 | [8] 0.997 | [9] 0.986 | [10] 0.98 | [11] 0.998 | locus YPL241C, strain CIN2, hits give low values 0.985
